Bioassay records from PubChem.
An excerpt weighted towards active compounds, which were near 2.8% of everything screened.
PAFAH2 inh = PAFAH2 (human) inhibition. Q99487. recombinant PAFAH2, FP-rhodamine activity probe, fluorescence polarization. inhibition, % at 3.39 µM. 340,000 compounds, 0.99% hits;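 active means inhibition above the mean over all tested compounds plus 3 SD, cut at about 30% in these data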;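 further: inhibitors block probe labeling of enzyme so polarization drops; 0% = enzyme with DMSO and 100% = wells lacking PAFAH2 protein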
PAFAH1B2 inh = blocks human PAF acetylhydrolase 1b catalytic subunit 2 | inhibition, % at 3.39 µM | 340,000 compounds, 1.2% hits | recombinant PAFAH1B2, FP-rhodamine activity probe, fluorescence polarization;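 active means inhibition above the mean of all tested compounds plus 3 SD, cut at about 24% in these data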;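 further: 0% = enzyme with DMSO and 100% = wells lacking PAFAH1B2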
Target sequence (P68402 whole entry, looked up): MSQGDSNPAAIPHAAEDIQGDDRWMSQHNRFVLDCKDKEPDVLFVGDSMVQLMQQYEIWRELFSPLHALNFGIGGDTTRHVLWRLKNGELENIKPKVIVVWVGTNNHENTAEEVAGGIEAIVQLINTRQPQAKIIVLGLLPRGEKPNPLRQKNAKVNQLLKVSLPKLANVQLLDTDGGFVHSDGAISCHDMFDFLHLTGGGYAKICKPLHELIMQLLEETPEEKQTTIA
PAFAH1B3 inh = PAFAH1B3 (human) inhibition | AID 492972 | Q15102 | inhibition, % at 3.39 µM | recombinant PAFAH1B3, FP-rhodamine probe, fluorescence polarization | 340,000 compounds, 0.28% hits;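 active means inhibition above the screen-wide average of all tested compounds plus 3 SD, cut at about 25% in these data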;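 further: 0% = enzyme with DMSO only and 100% = wells lacking PAFAH1B3 protein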
PME-1 inh = blocks human protein phosphatase methylesterase 1; AID 2130; inhibition, % at 5.9 µM; Q9Y570; recombinant PME-1, FP-Rh probe fluorescence polarization; 320,000 compounds, 0.53% hits;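 active means inhibition above the campaign mean of all compounds plus 3 SD, cut at about 26% in these data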;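 further: competitive labeling of PME-1 active site by serine hydrolase directed probe; 0% = PME-1 with DMSO and 100% = wells lacking PME-1 enzyme; inhibitors block probe labeling so polarization falls and inhibition rises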
pPAFAH FP inh = inhibitors of human plasma PAF acetylhydrolase (pPAFAH); Q13093; recombinant pPAFAH, FP-rhodamine probe fluorescence polarization; 330,000 compounds, 1.5% hits; inhibition, % at 3.39 µM;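 active means inhibition above the mean inhibition across the screen plus 3 SD, cut at about 25% in these data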;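 further: inhibitors block binding of the rhodamine activity-based probe so polarization drops; 0% = enzyme with DMSO and 100% = wells lacking pPAFAH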
Fam108B counter = counter-screen for RBBP9 inhibitors: inhibitors of mouse Fam108B | recombinant Fam108B, FP-Rh probe fluorescence polarization | inhibition, % at 9.51 µM | 300,000 compounds, 0.33% hits;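 active means inhibition above the screen mean inhibition plus 3 SD, computed separately per campaign, cut at about 18% in these data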;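 further: inhibitors lower polarization as less probe binds the enzyme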
* hit, by the source's call; / = not tested or not shown.

SMILES	PAFAH2 inh	PAFAH1B2 inh	PAFAH1B3 inh	PME-1 inh	pPAFAH FP inh	Fam108B counter
COc1cc(OC)cc(-c2oc(=O)c3cc(OC)c(OC)cc3c2C(F)(F)F)c1	0	-2	-1	/	1	/
Cc1ccc2nc(SCC(=O)N3CCN(c4ccccc4)CC3)[nH]c2c1	7	30*	3	5	3	-3
CC(NC(=O)c1cccc(S(=O)(=O)N2CCCCCC2)c1)c1ccccc1 (centres undefined)	5	25*	-3	5	5	/
N/C(=N\OC(=O)CCCOc1ccccc1)c1ccncc1	2	14	0	0	-1	-1
O=c1[nH]nc(SCc2ccccc2)n1C1CC2C=CC1C2 (centres undefined)	-7	26*	1	3	8	-1
COC(=O)c1ccc(Cn2nnc3c(=O)[nH]c(C4CCN(S(=O)(=O)c5ccc(F)cc5)CC4)nc32)cc1	-3	-1	-5	36*	7	-4
O=C1C(=O)N(CCCc2ccccc2)c2ccccc21	2	9	1	-2	27*	-4
O=C(CCNS(=O)(=O)c1ccc(Cl)cc1)N1CCCCCC1	2	27*	-4	1	12	0
Cc1ccc(S(=O)(=O)Nc2c(O)ccc3ccccc23)cc1	/	/	/	6	14	2
CCOCCCNC(=O)CSc1nnc(-c2ccc(S(=O)(=O)N3CCCC3)cc2)n1C	8	5	5	-6	3	-1
COc1ccc(CNc2oc(COc3ccc(Cl)cc3)nc2C#N)cc1	-6	28*	-4	-9	-4	-4
CCN(C(=O)CSc1ncccc1C(=O)O)C1CCCCC1	-5	29*	6	-2	-7	-4
Nc1nc(-c2ccccc2)cs1	0	39*	6	-2	2	1
O=C(CNc1ccccc1N1CCCC1=O)Nc1cc(C(F)(F)F)ccc1-n1cncn1	8	-4	7	/	/	/
Cc1ccc(C(=O)CN2C(=O)C(=O)N(Cc3ccccc3)C2=O)cc1	2	26*	0	-3	-1	2
O=C(COc1cccnc1[N+](=O)[O-])c1ccc(Cl)s1	18	4	9	6	31*	5
O=C(O)Cc1nc2nc3c(c(=O)n2[nH]1)CCCC3	-3	1	1	2	-3	1
Cc1ccccc1NS(=O)(=O)c1ccc(C(=O)NCC2CCCO2)cc1 (centres undefined)	-2	1	1	-4	25*	-1
CN1C(C(=O)Nc2cccc(O)c2)=CC(c2cccs2)=NS1(=O)=O	-2	4	5	2	2	-2
COc1ccccc1C(=O)Nc1nnc(S(=O)(=O)N(C)Cc2ccccc2)s1	2	2	3	1	4	0
COc1ccc2oc(C(=O)OCC(=O)N3CCN(S(=O)(=O)c4ccc(C)cc4)CC3)c(C)c2c1	-6	1	-10	31*	2	-3
Cc1ccc(C)c(N=Nc2ccc(O)c3ncccc23)c1	-2	-2	7	-4	27*	3
COc1ccc(C(=O)NC(=S)NCc2ccccc2)cc1OC	-2	4	9	-1	30*	-2
O=C1CCC/C1=C/Nc1ccc(Cl)cc1	-7	-4	4	-1	8	-1
COc1ccc2c(c1)CC/C2=N\OC(=O)c1cccc(C)c1	-4	8	1	-9	4	-6
Cc1ccc(CNC(=O)C2CCCN(S(=O)(=O)c3ccc(-n4cnnn4)cc3)C2)cc1 (centres undefined)	-13	11	-7	0	-1	-11
O=C1CCC(=O)N1c1ccccc1OS(=O)(=O)c1ccccc1	2	4	2	4	0	2
CN(C)c1ccc(O)c2c1CC1CC3C(N(C)C)C(=O)C(C(N)=O)=C(O)[C@@]3(O)C(=O)C1=C2O (some centres undefined)	8	8	11	-3	33*	3
S=c1[nH]nc(Cc2ccccc2)n1-c1ccc(Cl)cc1	-4	29*	7	6	5	0
COc1ccc(Br)cc1CN(C)CC(=O)Nc1cccc(S(=O)(=O)N2CCCC2)c1	6	6	-3	/	9	/
